Out of some 65,000 compounds screened, about 2,100 (3.2%) showed an effect of 50% or more. The median lay at about -52%. This excerpt belongs to a sample that is enriched for strong results.

The test system of this test is Plasmodium falciparum. In words: Screen against P. falciparum Asexual Blood Stage (ABS), at 5uM. Conditions: tested at 5 uM. It is filed as functional, Dd2.
For the compound `Cc1ccc(C(=O)N2CCC(O)(CN3CCc4ccccc4C3)C2)s1` (stereo not given), the INHIBITION is -64.4%. On to `Cc1n[nH]c(SCCNC2CCN(c3nc4ccccc4s3)CC2)n1`, for which the INHIBITION is -196%. Consider `CCOc1cccc(C(=O)Nc2ccncc2)c1`, for which the INHIBITION is -39.7%. As for `Cc1nc(CN2CCc3ncnc(C)c3CC2)cs1`, the INHIBITION was -152%. The result for `O=C1N(Cc2ccccc2F)CCCC12CCN(C1CCSCC1)C2` (stereo not given) reads 34.2%. The result for `CCS(=O)(=O)N1Cc2ccccc2CC1C(=O)OCc1cc(C)no1` (stereo not given) reads -132%. The result for `c1cnn(CCC2CCCCN2Cc2cnc(C3CCCCC3)nc2)c1` (stereo not given) reads -9.85%; that for `N#CCCNC(=O)CN1CC(n2cccn2)C1`, -21.3%. Consider `CCn1ccnc1CN1CCN(C(C)C(=O)NC2CCCCC2)CC1` (stereo not given), for which the INHIBITION was -83.4%. The result for `CCN1CCO[C@]2(CCC[C@H]2COCc2csc(C)n2)C1` reads 57.7%; that for `Cn1cnc2c(N3CCCC3)nc(C3CCN(CC4CC4)CC3)cc21`, 68.8%; that for `Cn1cc(CN2CCc3nc(-c4ccccn4)nc(O)c3C2)cn1`, -3.83%. The result for `Cc1ccc(F)c(S(=O)(=O)N2CCCC2c2ccncc2)c1` (stereo not given) reads -73.9%. For `Cc1nc(C2(O)CCCNCC2)sc1CCOc1ccc(F)cc1` (stereo not given), the INHIBITION is recorded as 34.5%. The result for `CSCCNc1ccc(C(=O)N(C)Cc2ccc3ccccc3n2)cn1` reads -73.9%; that for `CC1(C)CN=C(N2CCN(CCCN3CCOCC3)CC2)S1`, -67.2%.

As to `CCOc1ccc(C(=O)CCC(=O)N(C)Cc2nc(C)c[nH]2)cc1C`, the INHIBITION was -27.6%. As for `CC(C)COc1cncc(N2CCCN(c3ncccn3)CC2)n1`, the INHIBITION is on record as -186%.

On to `COc1ccc(C(C)NCc2ccc(OC)c(OC)c2OC)cc1F` (stereo not given), for which the INHIBITION is listed as 36%. The result for `Cc1[nH]c(=O)[nH]c(=O)c1CN1CCCC(CCc2c(F)cccc2F)C1` (stereo not given) reads -44.3%; that for `Cc1ccccc1CN(C)CC(O)COCc1ccccc1Cl` (stereo not given), 68.9%; that for `Cc1cc(C(=O)N2CCCC(n3cncn3)C2)no1` (stereo not given), 66.7%. The result for `COCC1(C(=O)N[C@H]2CN(c3ccnc(C)c3)C[C@@H]2C2CC2)CCC1` reads -51.7%; that for `CCc1nc(C2NC3(CCCC3)C(=O)N2CC2CC2)cs1` (stereo not given), -67.6%. The result for `COc1cc(CNCCc2cc(F)cc3c2OCOC3)cc(OC)c1` reads 31.1%; that for `Cc1noc(C)c1CN1CC[C@H](OCC2CC2)[C@@H](Cc2ccccc2)C1`, 62.1%. For the compound `Cc1cnn(CC2CCN(CC(O)CN3CCC(C)CC3)CC2)c1` (stereo not given), the INHIBITION amounted to 63.8%. For `Cc1nc(C(=O)NCCS(=O)(=O)N2CCCC2)cs1`, the INHIBITION was -31.8%. The result for `CCOCc1ccc(CNC2=NCCCN2)cc1` reads 55.7%; that for `COc1ccccc1C(O)CNCc1c(C(C)C)nn(C)c1N(C)C` (stereo not given), 6.24%. The result for `CC(c1ccncn1)N(C)Cc1cc2cc3c(cc2[nH]c1=O)OCO3` (stereo not given) reads -84.5%; that for `Fc1ccc(CN2CCOCC3(CCN(Cc4nccs4)C3)C2)cc1` (stereo not given), 0.38%; that for `Cn1cnc2c1CCN(CC(O)c1ccc3c(c1)OCCO3)C2` (stereo not given), -106%. The result for `Cn1nc(N2CCCC(C(=O)Nc3nc4ccccc4[nH]3)C2)ccc1=O` (stereo not given) reads -105%; that for `COc1cc(N2CCC3(CC2)CN(CCO)c2ccccc23)ncn1`, 47.1%. On to `COc1cc(N2C[C@@H]3COC[C@]3(COCc3ccncc3)C2)ncn1`, for which the INHIBITION is given as -1.95%. The result for `CC(C)OCCCN1CCCC(c2nc3ccccc3n2C(C)C)C1` (stereo not given) reads 56%; that for `CC(Nc1ncnc2c1CCNCC2)c1nc2c(s1)CCCC2` (stereo not given), 9.93%. The result for `Cc1cccc(N2CCOCC3(C2)CN(c2ccccc2)C(=O)CO3)n1` (stereo not given) reads -58.1%; that for `CN(C)C[C@H]1OC[C@@H]2CCN(S(=O)(=O)c3ccccc3)C[C@@H]21`, -3.11%.

As to `OCC1CCCCN1CCn1ccnc1-c1nc2ccccc2[nH]1` (stereo not given), the INHIBITION is 13.2%.

On to `COCC1CC2(CCN(Cc3ccc(C)o3)CC2)CN1C(C)C` (stereo not given), for which the INHIBITION was 34.5%. With `Cc1ccc(-c2noc(CN3CCOC(Cn4cccn4)C3)n2)cc1` (stereo not given), the INHIBITION is -105%. Take `CN(Cc1cccnc1)C1CCCN(Cc2noc(C3CC3)n2)C1` (stereo not given): the INHIBITION is given as 52.6%.

`Cc1cnn(CCCOc2ccc3c(c2)OCO3)c1`: the INHIBITION is -30.8%. The result for `Cc1cc(NC(=O)CN2CCCC2Cn2nc(C)nc2C)n(C)n1` (stereo not given) reads -142%. For `Cc1ccc(S(=O)(=O)N2CCc3nc(C4CCNCC4)ncc3C2)cc1`, the INHIBITION is -51.4%. For `CC(C)(C)NC(=O)CN1CCCNCC1`, the INHIBITION is -113%. The result for `O=C1C[C@@H]2CC[C@H](CN1)N2C(=O)Cc1ccsc1` reads -114%; that for `CN(C)CCNc1ncccc1CNC(=O)Nc1cc(F)cc(F)c1`, 55%. On to `Cc1[nH]c2ccccc2c1-c1ccnc(N[C@@H](C)CO)n1`, for which the INHIBITION was -21.2%. The result for `CN(Cc1ccoc1)C(=O)C1(Oc2ccc(Cl)cc2)CCNCC1` reads 66.9%. As for `c1cnc2ccc(C[C@@H]3CC[C@H](CN4CCCOCC4)O3)cc2c1`, the INHIBITION is recorded as 57.9%.

As for `CC(C)(CO)CCCNC(=O)NC1(c2cccc(F)c2)CC1`, the INHIBITION is on record as -79.4%. The result for `NCCn1nc(C2CCN(Cc3ccc(Cl)c(Cl)c3)C2)c2nccnc21` (stereo not given) reads 63.5%.
